From ChEMBL document CHEMBL3988442, “University of Dundee, Small-Polar-MMV Screening Library” (2021)

Biological target: T1, Methionyl-tRNA synthetase, putative (Leishmania donovani (strain BPK282A1)) (UniProt E9BF75)
T1 sequence (whole entry): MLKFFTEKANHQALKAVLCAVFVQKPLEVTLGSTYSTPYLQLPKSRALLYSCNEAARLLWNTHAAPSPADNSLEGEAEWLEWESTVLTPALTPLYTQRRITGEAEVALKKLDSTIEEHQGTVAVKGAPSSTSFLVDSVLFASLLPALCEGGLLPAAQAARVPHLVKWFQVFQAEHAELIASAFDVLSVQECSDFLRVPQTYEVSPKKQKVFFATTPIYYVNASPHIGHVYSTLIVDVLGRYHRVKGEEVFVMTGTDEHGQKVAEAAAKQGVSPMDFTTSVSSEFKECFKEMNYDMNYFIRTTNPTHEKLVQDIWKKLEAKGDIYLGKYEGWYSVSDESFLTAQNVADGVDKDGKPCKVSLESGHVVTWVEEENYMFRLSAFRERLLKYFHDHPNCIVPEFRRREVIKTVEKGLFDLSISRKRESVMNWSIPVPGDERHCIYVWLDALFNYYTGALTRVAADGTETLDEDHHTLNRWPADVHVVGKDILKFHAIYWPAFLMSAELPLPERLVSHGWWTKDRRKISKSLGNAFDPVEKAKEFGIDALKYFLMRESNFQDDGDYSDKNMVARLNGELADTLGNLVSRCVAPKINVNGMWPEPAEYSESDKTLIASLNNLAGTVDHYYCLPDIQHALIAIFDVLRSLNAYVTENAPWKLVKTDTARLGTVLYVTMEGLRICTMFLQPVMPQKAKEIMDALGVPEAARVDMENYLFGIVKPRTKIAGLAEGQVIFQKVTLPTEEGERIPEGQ
Experiment: Leishmania donovani Methionine tRNA synthetase (LdMetRS):v7. Dose response assay
Assay type: functional
Parameters: conc 80 nM, time 150 minutes

## COc1ccc(-c2cc(C(F)(F)F)nc(N3CCCCC3)n2)cc1OC
MAX_EFFECT 2.702702703
  PXC50: < 4
MAX_EFFECT 3.015075377
  PXC50: < 4

## CCNc1cc(-c2ccccn2)nc(Nc2ccc(F)cc2)n1
MAX_EFFECT 11.72707889
  PXC50: < 4
MAX_EFFECT 12.21532091
  PXC50: < 4

## CCOc1ccc(CN(C)Cc2nc(N)c3c(C)c(C)sc3n2)cc1
MAX_EFFECT 7.466666667
  PXC50: < 4
MAX_EFFECT 8.994708995
  PXC50: < 4

## Nc1noc2ccc(-c3cnc4ccc(N5CCCCC5)nn34)cc12
BOTTOM 2.074435444, HILLSLOPE 0.92774459, MAX_EFFECT 58.33333333, TOP 100.0
  PXC50: 4.06
BOTTOM -0.552717408, HILLSLOPE 0.869319648, MAX_EFFECT 51.90839695, TOP 100.0
  PXC50: 4.01

## CS(=O)(=O)Nc1cccc2c(=O)cc(C(=O)NCC3CCCCC3)oc12
MAX_EFFECT 0.797448166
  PXC50: < 4
MAX_EFFECT 2.111324376
  PXC50: < 4

## CCNc1cc(-c2ccccn2)nc(Nc2ccc(OC)cc2)n1
MAX_EFFECT 22.3255814
  PXC50: < 4
MAX_EFFECT 23.54312354
  PXC50: < 4

## N[C@H](COc1cccc(F)c1Oc1ccc(Cl)cc1)c1ccccc1
BOTTOM 4.511954534, HILLSLOPE 1.875524354, MAX_EFFECT 67.28778468, TOP 93.68195714
  PXC50: 4.2
BOTTOM -3.133728258, HILLSLOPE 1.050142996, MAX_EFFECT 53.9445629, TOP 100.0
  PXC50: 4.1

## Cc1nc(NC2CCCC2)c2c3c(sc2n1)CCCC3
MAX_EFFECT 28.64583333
  PXC50: < 4
MAX_EFFECT 30.70175439
  PXC50: < 4

## Nc1noc2ccc(-c3cnc4ccc(NC5CC5)nn34)cc12
MAX_EFFECT 22.39185751
  PXC50: < 4
MAX_EFFECT 25.87719298
  PXC50: < 4

## CN(c1ncnc2c1cnn2C)C1CCCN(c2cccnn2)C1 (stereo not given)
MAX_EFFECT 40.92592593
  PXC50: < 4
MAX_EFFECT 46.94835681
  PXC50: < 4

## COCCNc1ccc2ncc(-c3ccc4onc(N)c4c3)n2n1
MAX_EFFECT 3.125
  PXC50: < 4
MAX_EFFECT 3.947368421
  PXC50: < 4

## CN(C)C(=O)C1CCN(c2cncc(-n3cccn3)n2)CC1
MAX_EFFECT 5.700712589
  PXC50: < 4
MAX_EFFECT 11.44366197
  PXC50: < 4

## Cc1nc(NCC2COCCO2)c2c3c(sc2n1)CCC3 (stereo not given)
MAX_EFFECT 5.303030303
  PXC50: < 4
MAX_EFFECT 6.632653061
  PXC50: < 4

## Cc1cc(C(F)(F)F)nc(CCNc2nc(C)nc3sccc23)n1
MAX_EFFECT 8.838383838
  PXC50: < 4
MAX_EFFECT 11.2244898
  PXC50: < 4

## CS(=O)(=O)N1CCN(c2ccc3ccc(C(=O)N4CCCCO4)cn23)CC1
BOTTOM 3.408302262, HILLSLOPE 2.699207266, MAX_EFFECT 56.14035088, TOP 100.0
  PXC50: 4.33
BOTTOM -1.088314762, HILLSLOPE 0.901802249, MAX_EFFECT 54.6875, TOP 100.0
  PXC50: 4.49

## CNC(=O)CN(C)c1nc(-c2cccs2)nc2sc(C)c(C)c12
MAX_EFFECT 6.801007557
  PXC50: < 4
MAX_EFFECT 6.870229008
  PXC50: < 4

## Cc1nnc(NCC2(c3ccccc3)CCOCC2)c(C#N)c1C
MAX_EFFECT 7.981220657
  PXC50: < 4
MAX_EFFECT 16.48148148
  PXC50: < 4

## Cc1sc2nc(CN3CCOCC3)nc(NC3CCS(=O)(=O)C3)c2c1C (stereo not given)
MAX_EFFECT 9.625668449
  PXC50: < 4
MAX_EFFECT 10.38251366
  PXC50: < 4

## CC(C)C[C@H](N)COc1ccc(Cl)cc1C(=O)c1ccccc1
MAX_EFFECT 7.036247335
  PXC50: < 4
MAX_EFFECT 9.316770186
  PXC50: < 4

## CCN(CC)c1ccc2ccc(C(=O)N(CCOC)CCOC)cn12
MAX_EFFECT 40.55555556
  PXC50: < 4
MAX_EFFECT 42.72300469
  PXC50: < 4

## O=C(C1CCC1)N1CCC(c2ncc3c(n2)CCNC3)CC1
MAX_EFFECT 30.83900227
  PXC50: < 4
MAX_EFFECT 33.27102804
  PXC50: < 4

## Cc1nc(NCCCS(N)(=O)=O)c2c3c(sc2n1)CCC3
MAX_EFFECT 5.319148936
  PXC50: < 4
MAX_EFFECT 8.29015544
  PXC50: < 4

## Cc1nc(NCC(=O)O)c2cc(-c3ccccc3)sc2n1
MAX_EFFECT 8.533333333
  PXC50: < 4
MAX_EFFECT 10.58201058
  PXC50: < 4

## Cc1sc2nc(-c3cccnc3)nc(NCCN3CCOCC3)c2c1C
MAX_EFFECT 3.015075377
  PXC50: < 4
MAX_EFFECT 4.668304668
  PXC50: < 4

## CS(=O)(=O)N1CCN(c2ccc3cnc(C(=O)NC4CCCC4)cn23)CC1
MAX_EFFECT 8.333333333
  PXC50: < 4
MAX_EFFECT 13.54166667
  PXC50: < 4

## NC(=O)C1CN(c2nc(C3CC3)nc3sc4c(c23)CCCC4)CCO1 (stereo not given)
MAX_EFFECT 5.699481865
  PXC50: < 4
MAX_EFFECT 7.446808511
  PXC50: < 4

## CN(c1ncnc2sccc12)C1CCCN(c2cccnn2)C1 (stereo not given)
MAX_EFFECT 11.26760563
  PXC50: < 4
MAX_EFFECT 18.33333333
  PXC50: < 4

## Cc1sc2nc(-c3cccnc3)nc(NCCOCCO)c2c1C
MAX_EFFECT 9.042553191
  PXC50: < 4
MAX_EFFECT 9.844559585
  PXC50: < 4

## Cc1sc2nc(CN3CCOCC3)nc(NC(C)(C)CCO)c2c1C
MAX_EFFECT 4.371584699
  PXC50: < 4
MAX_EFFECT 8.021390374
  PXC50: < 4

## Cc1nc(N2CCCCCC2)c2ccsc2n1
MAX_EFFECT 9.6
  PXC50: < 4
MAX_EFFECT 10.05291005
  PXC50: < 4
